The record followed here is PubChem BioAssay (EPA / NIEHS).

Values joined by “and” are separate entries in the source; they are usually repeats but may differ in a detail not shown here. Identical values can stand only once. Records with an inconclusive call do not appear. A structure can be active in one record and inactive in another. Active and inactive are the calls of the source. The calls were made as follows, unless noted: active = hit-call score of the fitted dose curve at least 0.9, where 1 is the maximum; inactive = score below 0.9.

Read-out in one assay: KRT18 (gene 3875)
Briefly: BSK_BE3C_Keratin818: BioMAP Diversity Plus: BE3C Assay for Keratin 818 Biomarker Activity (AID 2284282). As to conditions: primary human bronchial epithelial cells. In outline: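 ELISA readout of Keratin 8/18 in human primary bronchial epithelial cultures after 24 h chemical exposure, DMSO baseline. Parallel SRB staining (0.1%, TCA-fixed, 560 nm) served as cytotoxicity check.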

Read-out in assay [1]: Matrix Metallopeptidase 9 (MMP9), MMP9 (gene 4318)
Briefly: BSK_BE3C_MMP9: BioMAP Diversity Plus: BE3C Assay for Matrix Metallopeptidase 9 (MMP9) Biomarker Activity (AID 2284283). The following applies: primary human bronchial epithelial cells. In outline: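 BE3C, human bronchial epithelial primary cells; 24 h post-dose; MMP-9 by ELISA; positive fit vs DMSO; SRB (0.1%, TCA-fixed, 560 nm) parallel cytotox.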

Read-out in assay [2]: Plasminogen activator inhibitor-1 (PAI1), SERPINE1 (gene 5054)
Kind of assay: BSK_CASM3C_PAI1: BioMAP Diversity Plus: CASM3C Assay for Plasminogen activator inhibitor-1 (PAI1) Biomarker Activity (AID 2284284).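 Also: PAI-1 protein level measured by ELISA 24 h after dosing.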 As to conditions: primary human coronary artery smooth muscle cells.

Read-out in assay [3]: Monocyte Chemoattractant Protein-1 (MCP1), CCL2 (gene 6347)
Briefly: BSK_hDFCGF_MCP1: BioMAP Diversity Plus: hDFCGF Assay for Monocyte Chemoattractant Protein-1 (MCP1) Biomarker Activity (AID 2284285). The following applies: primary human foreskin fibroblasts. In short, it runs like this: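 MCP-1 ELISA readout was taken 24 hours after dosing primary human dermal fibroblasts in the hDFCGF system, with DMSO as baseline. Parallel sulforhodamine B staining of total protein tracked overt cytotoxicity.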

Read-out in assay [4]: Intercellular Adhesion Molecule 1 (ICAM1), ICAM1 (gene 3383)
Briefly: BSK_hDFCGF_ICAM1: BioMAP Diversity Plus: hDFCGF Assay for Intercellular Adhesion Molecule 1 (ICAM1) Biomarker Activity (AID 2284287). As to conditions: primary human foreskin fibroblasts. In short, it runs like this: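 ICAM-1 ELISA readout 24 h after dosing, DMSO as baseline, in human dermal foreskin fibroblast cultures. Cytotoxicity checked in parallel wells by SRB staining (0.1% SRB, 10% TCA fixation, 560 nm).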

Read-out in assay [5]: TIMP metallopeptidase inhibitor 2 (TIMP2), TIMP2 (gene 7077)
Kind of assay: BSK_hDFCGF_TIMP2: BioMAP Diversity Plus: hDFCGF Assay for TIMP metallopeptidase inhibitor 2 (TIMP2) Biomarker Activity (AID 2284289). As to conditions: primary human foreskin fibroblasts. In short, it runs like this:
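Primary human foreskin fibroblasts in the hDFCGF system, dosed for 24 h; TIMP-2 level measured by ELISA, fitted in the positive direction against DMSO; cytotoxicity checked in parallel by sulforhodamine B total protein staining.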

Read-out in assay [6]: Thrombomodulin, THBD (gene 7056)
Kind of assay: BSK_LPS_Thrombomodulin: BioMAP Diversity Plus: LPS Assay for Thrombomodulin Biomarker Activity (AID 2284296). As to conditions: primary human HUVEC with PBMC. In outline:
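Thrombomodulin on the surface of LPS-activated endothelial/PBMC co-cultures was quantified by ELISA at 24 hours post-dosing, with DMSO as baseline. Parallel SRB total-protein staining flagged overt cytotoxicity.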

Assay [7] in a line: IUF_NPC2c_oligodendrocyte_migration_120hr: Leibniz Research Institute for Environmental Medicine (IUF) 120-hour Neural Progenitor Cell Migration Assay for Oligodendrocyte Migration (NPC2c) (AID 2284297). In outline:
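Read-out is the mean distance of O4-positive oligodendrocytes from the sphere core edge at 120 h, normalized to radial glia migration and fitted in the gain direction against DMSO. Spheres of primary human neural progenitors differentiated on laminin under continuous compound exposure.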

Assay [8] in a line: IUF_NPC2a_radial_glia_migration_120hr: Leibniz Research Institute for Environmental Medicine (IUF) 120-hour Neural Progenitor Cell Migration Assay for Radial Glia Migration (NPC2a) (AID 2284298). In outline:
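Readout: distance in um from sphere core edge to migration-area edge, derived from Hoechst nuclei density with a threshold-defined polynomial boundary. Spheres: hNPC, GW 16-19, 0.3 mm, on PDL/laminin; exposure 5 days; DMSO is baseline.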

Assay [9] is described as follows: IUF_NPC2a_radial_glia_migration_72hr: Leibniz Research Institute for Environmental Medicine (IUF) 72-hour Neural Progenitor Cell Migration Assay for Radial Glia Migration (NPC2a) (AID 2284299). In short, it runs like this:
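Radial glia migration (µm, sphere core edge to migration front, four directions averaged) from brightfield images at 72 h; hNPC spheres differentiating on PDL/laminin in N2 medium, compound exposure at 7 concentrations from plating.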

A short description of assay [10]: IUF_NPC2b_neuronal_migration_120hr: Leibniz Research Institute for Environmental Medicine (IUF) 120-hour Neural Progenitor Cell Migration Assay for Neuron Migration (NPC2b) (AID 2284300). In short, it runs like this:
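Read-out is mean distance from sphere edge to each TUBB3-positive neuron at 120 h, expressed relative to radial glia migration distance and to DMSO baseline. Single 0.3 mm human NPC spheres differentiated on laminin under continuous compound exposure.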

Assay [11] is described as follows: IUF_NPC3_neuronal_differentiation_120hr: Leibniz Research Institute for Environmental Medicine (IUF) 120-hour Neuronal Differentiation Assay (NPC3) (AID 2284301). In outline: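 Neuronal differentiation of primary human neural progenitors measured by high-content imaging: percent TUBB3+ of Hoechst+ nuclei within migrated area at 120 h, seven-point serial dilution plus solvent control, gain or loss relative to DMSO.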

Assay [12] in a line: IUF_NPC4_neurite_length_120hr: Leibniz Research Institute for Environmental Medicine (IUF) 120-hour Neuronal Morphology Assay for Neurite Length (NPC4) (AID 2284302). In outline:
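Neurons from differentiating human fetal neural progenitor spheres are scored for average neurite length after five days of compound exposure. Fitting uses DMSO as negative control.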

Read-out in the next assay: CD69, CD69 (gene 969)
Briefly: BSK_LPS_CD69: BioMAP Diversity Plus: LPS Assay for CD69 Biomarker Activity (AID 2284303). As to conditions: primary human HUVEC with PBMC. In short, it runs like this:
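CD69 surface levels were read by ELISA after 24 h chemical treatment of an LPS-stimulated HUVEC plus PBMC co-culture; positive-direction fit against DMSO vehicle.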

The nature of assay [13]: IUF_NPC5_oligodendrocyte_differentiation_120hr: Leibniz Research Institute for Environmental Medicine (IUF) 120-hour Oligodendrocyte Differentiation Assay (NPC5) (AID 2284304; active = hit-call score of the fitted dose curve at least 0.9, where 1 is the maximum;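 also: primary human fetal neural progenitor spheres plated to migrate and differentiate; share of O4-positive cells among Hoechst nuclei found by CNN image analysis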). In short, it runs like this: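 Oligodendrocyte differentiation was scored after 120 h as the O4-positive share of Hoechst-stained nuclei across the neurosphere migration area, using a trained convolutional neural network on high-content fluorescence images. Human fetal neural progenitor spheres were dosed from day 0, normalised to DMSO.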

Assay [14] can be described thus: IUF_NPC4_neurite_area_120hr: Leibniz Research Institute for Environmental Medicine (IUF) 120-hour Neuronal Morphology Assay for Neurite Area (NPC4) (AID 2284305; active = hit-call score of the fitted dose curve at least 0.9, where 1 is the maximum). In short, it runs like this:
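Endpoint at 120 h: automated imaging of TUBB3/Hoechst-stained differentiating human neural progenitor spheres, neurite area per neuron from skeletonization. DMSO solvent control, not above 0.1%, set the baseline; medium was half-replaced on day 3.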

Assay [15] can be described thus: IUF_NPC2-5_cytotoxicity_72hr: Cytotoxicity Assessment at 72 hours in the Leibniz Research Institute for Environmental Medicine (IUF) Neural Progenitor Cell Migration and Differentiation Assay for Cytotoxicity (NPC2-5) (AID 2284306; active = hit-call score of the fitted dose curve at least 0.9, where 1 is the maximum;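 also: LDH release into supernatant measured by resorufin fluorescence marking membrane damage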). In short, it runs like this:
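Primary human neural progenitor spheres migrate and differentiate on laminin. Compound is present from the start of differentiation, with DMSO kept at or below 0.1%. At 72 h, supernatant LDH is quantified fluorometrically, with values fitted in the positive direction.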

Assay [16] is described as follows: IUF_NPC2-5_cell_number_120hr: Cell Number Assessment at 120 hours in the Leibniz Research Institute for Environmental Medicine (IUF) Neural Progenitor Cell Migration and Differentiation Assay (NPC2-5) (AID 2284308).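 Also: count of Hoechst-stained nuclei in migration zone around plated human neural progenitor spheres.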 In outline: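 hNPC spheres, one per well, PDL/laminin, N2 medium, 37C, 5% CO2. Dosing day 0 → half-medium change with fresh compound day 3 → fix 120 h. Readout: Hoechst+ nuclei count, migration area; 7 concentrations plus solvent control.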

Assay [17] can be described thus: IUF_NPC2-5_viability_120hr: Viability Assessment at 120 hours in the Leibniz Research Institute for Environmental Medicine (IUF) Neural Progenitor Cell Migration and Differentiation Assay (NPC2-5) (AID 2284312). In short, it runs like this:
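Human fetal (GW 16-19) neural progenitor spheres of 0.3 mm were plated on poly-D-lysine/laminin in N2 differentiation medium and exposed from day 0 for 120 h, with half-medium refresh at day 3. Viability was read as alamar blue resazurin-to-resorufin fluorescence against DMSO.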

A short description of assay [18]: CCTE_Mundy_HCI_iCellGluta_NOG_NeuriteLength: CCTE's Neurite Outgrowth Assay in iCellGluta cells for Neurite Length, Mundy Lab (AID 2284318; active = hit-call score of the fitted dose curve at least 0.9, where 1 is the maximum). In outline: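 Automated high-content imaging of betaIII-tubulin (Alexa Fluor-488) and Hoechst-stained cells gave neurite length, normalized to the DMSO baseline.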
Assay [19] is described as follows: IUF_NPC1_cytotoxicity_72hr: Cytotoxicity Assessment at 72 hours in the Leibniz Research Institute for Environmental Medicine (IUF) Neural Progenitor Cell Proliferation Assay (NPC1) (AID 2284332; active = hit-call score of the fitted dose curve at least 0.9, where 1 is the maximum;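 also: rising LDH signal means more cytotoxicity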). In outline: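 Cytotoxicity by LDH membrane-integrity assay on medium supernatants, fluorescence via resazurin reduction, after 3-day single exposure of primary hNPC spheres at 37C, pH 7.2-7.6 with growth factors. Fitted upward against baseline.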

Assay [20] can be described thus: CCTE_Mundy_HCI_iCellGluta_NOG_NeuronCount: CCTE's Neurite Outgrowth Assay in iCellGluta cells for Neuron Count, Mundy Lab (AID 2284340; active = hit-call score of the fitted dose curve at least 0.9, where 1 is the maximum;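 also: cells fixed about 48 h after compound addition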). In outline: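 Neuron count read by automated high-content imaging of Hoechst 33342 and betaIII-tubulin/Alexa Fluor-488 labelling in human iPSC glutamatergic neurons. Activity fitted relative to DMSO.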
The nature of assay [21]: CCTE_Mundy_HCI_iCellGluta_NOG_NeuriteCount: CCTE's Neurite Outgrowth Assay in iCellGluta cells for Neurite Count, Mundy Lab (AID 2284342; active = hit-call score of the fitted dose curve at least 0.9, where 1 is the maximum;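 also: chemical exposure about 48 hours starting 2 hours after plating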).

By AC50 is commonly meant the midpoint of the concentration-response curve, whichever way the signal moves. On to `[Cd+2].[Cl-].[Cl-]`, for which the outcome was “inactive” with KRT18 (gene 3875); “inactive” in assay [6]; “inactive” in the assay with CD69, CD69 (gene 969); “inactive” in assay [19]. The concentration at half-maximal activity (AC50) in assay [1] was 32 µM (active) and 27.7 µM (active); in assay [2], 10.9 µM (active) and 13.8 µM (active); in assay [3], 4.82 µM (active) and 1.76 µM (active); in assay [4] it was 9.72 µM (active) and 13.9 µM (active); in assay [5], 3.97 µM (active) and 2.93 µM (active); in [7], 15.1 µM (active). Also, the AC50 in assay [8] is 8.38 µM (active); in [9], 8.95 µM (active); in assay [10], 17.7 µM (active); in [11] it was 0.00342 µM (active); in assay [12] it was 7.58 µM (active); with CD69, CD69 (gene 969) it was 7.19 µM (active). Besides, the AC50 in [13] was 17.5 µM (active); in assay [14] it was 15.6 µM (active); in assay [15] it was 13.5 µM (active); in [16], 4.7 µM (active); in assay [17], 6.4 µM (active); in assay [18], 10.8 µM (active). In addition, the half-maximal activity concentration (AC50) is 15 µM (active) in assay [20] and 11.4 µM (active) in assay [21].
